These results are taken from article PMC7826789 (International Journal of Molecular Sciences, 2021).

Conditions in all cases: Compound Concentration (nM):1000
Experiment [1] relates to EIF2AK1.
The test system of experiment [2] is EPHA1.
The test system of experiment [3] is EPHA2.
In experiment [4] the test system is EPHA3.
The subject of experiment [5] is EPHA4.
Experiment [6] has as its system EPHA5.
For experiment [7], the system named is EPHA6.
The subject of experiment [8] is EPHA7.
For experiment [9], the system named is EPHA8.
For experiment [10], the system named is EPHB1.
For experiment [11], the system named is EPHB2.
Experiment [12] has as its system EPHB3.
Experiment [13] has as its system EPHB4.
For experiment [14], the system named is EPHB6.
In experiment [15] the test system is ERBB2.
Experiment [16] has as its system ERBB3.
For experiment [17], the system named is ERBB4.
Experiment [18] relates to T1, ERK1.
T1 construct: gene MAPK3

The test system of experiment [19] is T2, ERK2.
T2 construct: gene MAPK1

Experiment [20] concerns T3, ERK3.
T3 construct: gene MAPK6
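Further: KINOMEscan scanMAX binding as percent activity remaining versus control; lower means stronger binding.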

For the molecule `COc1ccc2[nH]c3c4[nH]c5ccc(OC)cc5c4c4c(c3c2c1)C(=O)NC4=O` [GW296115X], the “Percent Control” value in experiment [1] stood at 86%; in [2], 93%; in [3] it was 85%; in [4] it was 86%; in [5], 86%; in [6], 85%. Besides, the “Percent Control” value in [7] is reported as 88%; in [8], 86%; in experiment [9], 87%; in experiment [10] it was 77%; in experiment [11] it was 84%; in experiment [12] it was 85%. The “Percent Control” value in [13] was 84%; in [14] it was 7.3%; in experiment [15] it was 100%; in [16], 85%; in [17] it was 59%; in [18] it was 85%. Moreover, the “Percent Control” value in [19] is recorded as 76%; in experiment [20], 84%.

Take `O=C1Nc2ccc(C(=O)c3ccco3)cc2C1=Cc1cc(Cl)c(O)c(Cl)c1` [GW406108X]: the “Percent Control” value in experiment [1] is 100%; in experiment [2], 100%; in experiment [3], 75%; in experiment [4], 100%; in experiment [5] it was 89%; in [6], 100%. In addition, the “Percent Control” value in [7] came out at 100%; in experiment [8], 100%; in experiment [9], 100%; in [10], 100%; in experiment [11], 100%; in experiment [12] it was 89%. In addition, the “Percent Control” value is 98% in experiment [13]; 63% in [14]; 83% in experiment [15]; 87% in experiment [16]; 100% in experiment [17]; 100% in [18]. Further, the “Percent Control” value in experiment [19] and in experiment [20] was 94% each time.

As to `O=C(Nc1n[nH]c2nc(-c3ccc(O)cc3)c(Br)cc12)C1CC1` [SB-725317], the “Percent Control” value in experiment [1] was 14%; in [2], 82%; in experiment [3], 100%; in experiment [4] it was 85%; in [5], 86%; in experiment [6] it was 100%. In addition, the “Percent Control” value in experiment [7], in experiment [8], in experiment [9], in experiment [10], in [11] and in experiment [12] was 100% each time. Also, the “Percent Control” value in experiment [13] is 100%; in experiment [14], 57%; in [15], 80%; in experiment [16], 32%; in [17] it was 100%; in experiment [18], 100%. Besides, the “Percent Control” value in experiment [19] and in experiment [20] was 100% throughout.

Consider `CCS(=O)(=O)c1ccc(OC)c(Nc2ncc(-c3cccc(F)c3)o2)c1` [GW621970X], for which the “Percent Control” value in experiment [1] is on record as 100%; in [2], 65%; in [3], 100%; in experiment [4], 68%; in experiment [5], 96%; in experiment [6], 100%. Besides, the “Percent Control” value in experiment [7], in experiment [8], in experiment [9], in experiment [10], in [11] and in [12] was 100% in each case. The “Percent Control” value in experiment [13] was 99%; in experiment [14], 1.6%; in [15], 88%; in experiment [16] it was 53%; in experiment [17], 100%; in experiment [18], 100%. In addition, the “Percent Control” value in experiment [19] and in experiment [20] was 100% throughout.

Consider `COc1cc2ncn(-c3cc(O[C@H](C)c4ccccc4Cl)c(C(N)=O)s3)c2cc1OC` [GSK237701A], for which the “Percent Control” value in [1] worked out at 92%; in experiment [2], 100%; in experiment [3], 100%; in experiment [4] it was 100%; in experiment [5], 72%; in experiment [6], 100%. The “Percent Control” value came out at 83% in experiment [7]; 88% in [8]; 89% in experiment [9]; 81% in [10]; 90% in experiment [11]; 92% in [12]. The “Percent Control” value in experiment [13] was 85%; in [14], 16%; in experiment [15] it was 100%; in [16] it was 89%; in [17], 63%; in experiment [18], 100%. The “Percent Control” value in [19] came to 100%; in experiment [20] it was 82%.

For `Cl.O=C(Nc1ccc(Oc2ccc3[nH]c(NC(=O)c4ccco4)nc3c2)cc1)Nc1cc(C(F)(F)F)ccc1F` [GW683134A], the “Percent Control” value in experiment [1] is recorded as 100%; in experiment [2] it was 20%; in [3], 15%; in experiment [4], 58%; in experiment [5] it was 14%; in experiment [6], 53%. The “Percent Control” value is 35% in experiment [7]; 17% in experiment [8]; 1.1% in experiment [9]; 39% in [10]; 31% in experiment [11]; 99% in [12]. Also, the “Percent Control” value was 87% in experiment [13]; 3.2% in [14]; 79% in [15]; 77% in experiment [16]; 100% in experiment [17]; 100% in experiment [18]. Moreover, the entries for the “Percent Control” value in experiment [19] and in experiment [20] were 100% and 90%, respectively.

Turning to `NS(=O)(=O)c1ccc(N/N=C2\C(=O)Nc3ccc(C(=O)NCCc4c[nH]cn4)cc32)cc1` [GW300660X], the “Percent Control” value in experiment [1] was found to be 100%; in experiment [2], 100%; in [3], 100%; in experiment [4] it was 100%; in experiment [5], 89%; in experiment [6], 100%. Also, the “Percent Control” value in experiment [7], in [8], in experiment [9], in [10], in [11] and in experiment [12] was 100% in each case. Moreover, the “Percent Control” value in [13] was 100%; in experiment [14], 37%; in experiment [15], 57%; in experiment [16], 86%; in experiment [17] it was 100%; in [18], 100%. Also, the “Percent Control” value in [19] and in [20] was 100% throughout.

For `CCS(=O)(=O)c1ccc(OC)c(Nc2ncc(-c3cccc(OC)c3)o2)c1` [GW580509X], the “Percent Control” value came to 100% in [1]; 100% in experiment [2]; 100% in experiment [3]; 94% in [4]; 92% in [5]; 100% in [6]. The “Percent Control” value in experiment [7], in experiment [8], in experiment [9], in experiment [10], in experiment [11] and in [12] was 100% in each case. Further, the “Percent Control” value in experiment [13] was 100%; in [14], 3.3%; in experiment [15], 77%; in experiment [16] it was 54%; in [17], 100%; in [18], 100%. In addition, the “Percent Control” value in [19] and in [20] was 100% in each case.

For `Cl.O=S1CCN(Cc2ccc(-c3ccc4ncnc(Nc5ccc(OCc6ccccc6)c(F)c5)c4c3)o2)CC1` [GW576924A], the “Percent Control” value is listed as 100% in experiment [1]; 100% in [2]; 100% in experiment [3]; 100% in experiment [4]; 95% in [5]; 100% in experiment [6]. Besides, the “Percent Control” value in [7] was 100%; in experiment [8], 100%; in experiment [9] it was 95%; in experiment [10] it was 100%; in [11] it was 100%; in experiment [12] it was 100%. For the same molecule, the “Percent Control” value in experiment [13] is 100%; in experiment [14], 100%; in [15], 0%; in experiment [16], 58%; in experiment [17], 22%; in [18] it was 100%. Also, the “Percent Control” value in experiment [19] and in experiment [20] was 100% throughout.

With `COc1cc(/C=N/Nc2ncnc3[nH]ncc23)ccc1O` [GW578748X], the “Percent Control” value is given as 100% in experiment [1]; 92% in [2]; 96% in experiment [3]; 58% in [4]; 74% in experiment [5]; 90% in experiment [6]. In addition, the “Percent Control” value in experiment [7], in experiment [8], in experiment [9], in [10], in experiment [11] and in experiment [12] was 100% throughout. For the same molecule, the “Percent Control” value in [13] was 100%; in experiment [14], 1.6%; in experiment [15] it was 57%; in experiment [16] it was 64%; in [17], 100%; in experiment [18] it was 100%. Moreover, the “Percent Control” value in [19] came out at 100%; in experiment [20] it was 57%.
